Bioassay records deposited in PubChem by several laboratories.
Cav32 inh: inhibitors of human Cav3.2 T-type calcium channel | O95180 | Cav3.2-expressing cells, Fluo-4 calcium fluorescence FDSS; active compounds read low | B-score at 10 µM | hit rate 4% among 100,000 | AID 449739;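 active means single-dose well whose peak fluorescence ratio is a statistical outlier from its plate by either plate-standardised score or position-corrected B-score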
CYP2C19 inh: inhibitors of human CYP2C19 | P33261 | CYP2C19 Supersomes, luciferin-H EGE luminescence, 30 min | inhibition, % at 5 µM | hit rate 21% among 96,000 | AID 778;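 active means CYP2C19 inhibition above a set limit at 5 µM in the primary screen, cut at about 50% in these data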;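 further: plate controls were negative control wells for no effect and 2.5 mM tranylcypromine positive control for full effect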
CYP2C9 activ: CYP2C9 (human) activation; activation factor at 5 µM; P11712; recombinant CYP2C9, luciferin-H conversion, luminescence; active compounds read high; factor 1 = untreated enzyme, 0 = blocked; hit rate 1.4% among 96,000;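 active means activation factor of 2 or more for CYP2C9 at a 5 µM dose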;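 further: 0 = sulfaphenazole-blocked wells and 1 = vehicle-only wells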
Target sequence (P11712 whole entry, looked up): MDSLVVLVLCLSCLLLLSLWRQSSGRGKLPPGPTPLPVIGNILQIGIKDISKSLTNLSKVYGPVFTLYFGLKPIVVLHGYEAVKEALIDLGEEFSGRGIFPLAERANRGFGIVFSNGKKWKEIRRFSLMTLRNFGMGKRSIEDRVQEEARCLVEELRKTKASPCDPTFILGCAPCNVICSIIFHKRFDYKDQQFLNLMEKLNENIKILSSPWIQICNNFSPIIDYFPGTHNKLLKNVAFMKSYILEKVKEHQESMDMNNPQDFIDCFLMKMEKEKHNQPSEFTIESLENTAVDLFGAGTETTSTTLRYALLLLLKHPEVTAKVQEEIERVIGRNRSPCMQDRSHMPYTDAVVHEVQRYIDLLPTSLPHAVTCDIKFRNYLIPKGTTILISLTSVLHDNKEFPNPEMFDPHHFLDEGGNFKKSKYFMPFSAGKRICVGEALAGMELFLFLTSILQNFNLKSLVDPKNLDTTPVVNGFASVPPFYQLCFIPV
CYP2C19 activ: increases human CYP2C19 enzyme activity; activation factor at 5 µM; P33261; recombinant CYP2C19, luciferin-H EGE luminescence; active compounds read high; 0 = fully inhibited enzyme, 1 = untreated enzyme; 96,000 tested, under 10 active;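 active means activation factor of at least 2 at 5 µM in the primary screen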;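 further: 0 = wells with 2.5 mM tranylcypromine and 1 = vehicle-only wells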
CYP2C9 inhib: human CYP2C9 inhibition; P11712; CYP2C9 Supersomes, luciferin-H conversion, luminescence; inhibition, % at 5 µM; hit rate 20% among 96,000;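 active means blocking of liver enzyme CYP2C9 beyond about 50% at 5 µM, limit read from the data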
PTK2B oligo ant: Pyk2 (human) oligomerization antagonism; Q14289; Q293 cells, Pyk2 FERM NanoBiT luminescence; active compounds read low; z-score (the deposit names both 25 µM and 10 µM); hit rate 0.83% among 99,000; AID 1347419;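 active means Z-score of -3 or lower, scaled per plate to the spread of control and sample wells; inactive means z-score above -3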;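 further: negative z-score means lost luminescence so less FERM oligomerization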
An asterisk follows results filed as active; / = no result given. Compounds with a hit are over-represented: about 27% of the library has one in this group of screens.

SMILES	Cav32 inh	CYP2C19 inh	CYP2C9 activ	CYP2C19 activ	CYP2C9 inhib	PTK2B oligo ant
O=C(OCCN1C(=O)c2ccccc2C1=O)c1ccco1	-0.093	/	/	/	/	0.58
C=CCNC(=O)c1onc(CSc2ccccc2)c1C(=O)O	1.4	13	0.7	0.9	31	/
COc1cc(S(=O)(=O)N2CCN(C)CC2)ccc1Cl	-0.029	/	/	/	/	-0.12
O=C(Nc1ccc(Cn2cccn2)cc1)c1ccc(COc2ccccc2Br)cc1	-3.3	4	0.6	1	36	0.09
O=C(c1ccco1)N1CCN(S(=O)(=O)c2ccc3c(c2)CCN3C(=O)C2CC2)CC1	0.78	69*	0.7	0.3	26	0.31
O=C(Nc1cccc(NC(=O)c2ccc(-c3cccc(Br)c3)o2)c1)c1ccco1	-2.9	54*	0.4	0.5	60*	-2.6
O=C(N/N=C/c1ccc2cccc(OCc3ccccc3)c2n1)c1ccc(Cl)cc1	-0.75	8	1.1	0.9	-5	-3.1*
CC(=O)NCCc1nc2ccccc2[nH]1	-0.067	/	/	/	/	/
CC(C)CCNC(=O)c1ccc2c(c1)ncn2C1CCCCC1	0.8	13	0.7	0.9	33	-0.37
CCOC(=O)CCCn1ncn2c(cc3occc32)c1=O	0.22	13	0.9	0.9	5	0.94
CC(NC(=O)c1ccnc(C(C)(C)C)c1)c1ccccc1 (stereo not drawn)	0.72	56*	0.4	0.4	55*	1.5
CCOC(=O)CSc1cccc2cccnc12	-0.53	/	/	/	/	-0.8
O=C(Cn1cnc2c(nnn2Cc2ccc(F)cc2)c1=O)N1CCN(c2ccccc2)CC1	/	11	1.3	0.9	-33	0.43
CCOC(=O)c1ccc(Nc2cc(C)nc(C)c2C(=O)OCC)cc1	-0.0025	89*	0.5	0.1	52*	-1.8
O=C(COc1ccc(/C=N/NC(=O)c2cc3ccccc3o2)cc1Br)Nc1ccccc1	0.093	11	0.6	0.9	43	0.15
CC(=O)NC1(c2ccc(F)cc2)CCN(C(=O)Nc2ccc(F)cc2F)CC1	0.58	45	0.8	0.6	21	0.02
O/N=C1\CCc2cc(Cl)ccc21	2.4*	14	1.1	0.9	-8	0.2
Cc1noc(C)c1C(=O)OC(C(=O)NC1CCCC1)c1ccc(F)cc1 (stereo not drawn)	-0.049	37	0.5	0.6	47	-0.41
CCn1c(COc2ccc(C)cc2)nnc1SCC(=O)Nc1cc(OC)ccc1OC	-3	90*	0.5	0.1	48	-0.38
O=C(Cn1cnc2c(cnn2-c2ccccc2)c1=O)c1ccc(Cl)cc1	/	-12	0.9	1.1	6	/
COC(=O)c1ccc(S(=O)(=O)c2ccccc2)c(N)c1	-0.053	94*	0.3	0.1	70*	-0.54
CC1CCCC(C)N1CC(O)COc1ccc(Cl)cc1 (stereo not drawn)	0.76	25	1.1	0.7	-10	-1.5
COc1ccccc1C1SCCN1S(=O)(=O)c1cccc(C(F)(F)F)c1 (stereo not drawn)	-2.9	31	1.6	0.7	-63	-2.1
Nn1c(SCC(=O)NC2CCCc3ccccc32)nnc1-c1cccs1 (stereo not drawn)	0.26	40	0.5	0.6	48	1.8
COc1ccc(N2CCN(Cc3cc4c(cc3O)CCC4)CC2)cc1	-0.048	24	0.1	0.8	92*	2.8
SMILES	Cav32 inh	CYP2C19 inh	CYP2C9 activ	CYP2C19 activ	CYP2C9 inhib	PTK2B oligo ant
Cc1cc(C#N)c(C)n1-c1cc(S(=O)(=O)N2CCOCC2)ccc1N1CCCC1	0.48	33	0.3	0.7	73*	-1.6
O=S(=O)(c1cccc2cccnc12)N(CCO)CCO	0.015	-17	1.4	1.2	-36	/
CCCCNC(=O)c1onc(CSc2cc(C)cc(C)c2)c1C(=O)O	-1.3	25	0.3	0.8	73*	/
Cc1ccc(NC(=S)Nc2ccc(Br)cc2)cc1	/	89*	0.8	0.1	16	0.48
S=c1[nH]nc(-c2ccncc2)n1Cc1ccco1	-0.34	33	0.4	0.7	61*	0.11
Cc1noc(C)c1S(=O)(=O)N1CCC(C(=O)NC2CCCc3ccccc32)CC1 (stereo not drawn)	-0.036	-5	1.3	1.1	-34	-0.01
O=S(=O)(NCC1CCCO1)c1cnc(Cl)c(Br)c1 (stereo not drawn)	/	/	/	/	/	0.37
COC(=O)c1ccsc1NC(=O)c1ccc2c(c1)OCCO2	0.43	/	/	/	/	/
COc1cc2c(cc1OC)-c1cc(Nc3ccc4c(c3)OCCO4)nc(=O)n1CC2	-0.5	36	0.3	0.6	67*	1.9
